Experimental findings from PubChem BioAssay AID602393 (Broad Institute, 2012) are described below.

Hit rate of the full screen: of about 350,000 compounds, about 7,000 (2%) were called active. The sample holds actives, similar compounds and a random draw of the others, so the mix is not that of the screen. Unmarked numbers belong to inactive results. Cut-off read from the data, not from the text of the source: active = activation above about 40%; inconclusive = no clear call, values can overlap the other calls; inactive = below that.

This experiment in a line: raisers of Bmi1 knock-in reporter signal – mouse ES cells, Bmi1 luciferase knock-in, single point, esBAF inhibitor project, primary screen (AID 602393).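 Note: 0% = median of the plate's neutral control wells and 100% = double that signal; a rise in the Bmi1 reporter signal indicates esBAF inhibition.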 The settings on record: 24 h, at 12.5 µM, active compounds read high, 100% = twice the neutral-well signal.
For `C[C@@H]1CCCCO[C@@H](CN(C)C(=O)NC2CCCCC2)[C@H](C)CN([C@H](C)CO)C(=O)c2cc(NC(=O)c3ccccc3)ccc2O1`, the reporter increase is 8.88%.

For the compound `COc1ccccc1S(=O)(=O)N[C@@H]1CC[C@H](CC(=O)N2CCN(C)CC2)O[C@@H]1CO`, the reporter increase is 0.975%.

Regarding `O=C(NC[C@@H]1N[C@@H](CO)[C@H]1c1ccc(-c2cccnc2)cc1)c1cccc(F)c1`, the reporter increase was 5.54%.

`O=C(c1nnc(-c2ccc(Cl)cc2)o1)C1CCCC1`: the reporter increase was 19.6%.

Take `CC(C)NC(=O)COCc1cc(-c2ccc3c(c2)OCO3)on1`: the reporter increase was 16.1%.

`NS(=O)(=O)c1ccc(CCNC(=O)c2ccc(Cl)cc2[N+](=O)[O-])cc1`: the reporter increase was 0.338%.

For `CO[C@@H]1CN(C)C(=O)c2ccc(NS(=O)(=O)c3ccc(C)cc3)cc2OC[C@@H](C)N(Cc2nccs2)C[C@H]1C`, the reporter increase is -3.84%.

In the case of `CS(=O)(=O)Nc1ccc2c(c1)[C@@H]1C[C@H](CC(=O)NCc3cc(F)ccc3F)O[C@@H](CO)[C@@H]1O2`, the reporter increase is 1.97%.

For the compound `Cc1ccccc1-c1nnn(CC(=O)c2ccc(S(=O)(=O)N3CCCC3)cc2)n1`, the reporter increase was 5.35%.

Consider `O=C(COC(=O)c1ccccc1)c1ccc2c(c1)OCCO2`, for which the reporter increase was 1.23%.

As for `COc1cccc(-c2cc3nc4c(c(N5CCC6(CC5)OCCO6)n3n2)CCCC4)c1`, the reporter increase is 42.7% (active).

Take `Cc1cc(CN(C)C(=O)c2cc(COc3ccc(C)c(C)c3)on2)n[nH]1`: the reporter increase was 13.8%.

As to `COc1ccc(NC(=O)N(C)C[C@H]2OCCCC[C@@H](C)Oc3ccc(NC(=O)Nc4ccc5c(c4)OCO5)cc3C(=O)N([C@H](C)CO)C[C@@H]2C)cc1`, the reporter increase was 49.3% (active).

Regarding `Cc1ccc(NC(=O)C(=O)NCc2ccco2)c(C)c1`, the reporter increase is 47.2% (active).

As for `C[C@@H]1CN([C@@H](C)CO)C(=O)c2cc(C#CCc3ccccc3)cnc2O[C@@H]1CN(C)C(=O)C1CCOCC1`, the reporter increase is -0.454%.

For `CCCC(=O)Nc1nc2ccc(NC(=O)c3c(F)c(F)c(OC)c(F)c3F)cc2s1`, the reporter increase was -33%.

`O=C(Nc1ccc(N2CCOCC2)cc1)c1ccc(-c2ccccc2[N+](=O)[O-])o1`: the reporter increase is 22.9% (active).

`COCC#Cc1cnc2c(c1)C(=O)N([C@@H](C)CO)C[C@@H](C)[C@@H](CN(C)C(=O)c1cccnc1)O2`: the reporter increase was 3.33%.

On to `Cc1c(C(=O)NCC2CCCO2)sc2nc(-c3ccccc3)cn12` (stereo not given), for which the reporter increase is 63.8% (active).

With `C[C@@H]1CN([C@@H](C)CO)S(=O)(=O)c2ccc(C#Cc3ccccc3F)cc2O[C@H]1CN(C)C(=O)c1ccc2c(c1)OCO2`, the reporter increase was 0.756%.

`Cc1ccc2nc(/C(C#N)=C\c3ccc(OC(=O)c4cccs4)cc3)[nH]c2c1`: the reporter increase is 113% (active).

On to `CC(=O)c1ccc(N2Cc3ccccc3C2)cc1`, for which the reporter increase is 23.9%.

For the compound `CC(C)C(=O)Nc1c(C(=O)c2ccc(F)cc2)oc2ccccc12`, the reporter increase is -8.19%.

With `CCOC(=O)c1cc2ccccc2n1CC(=O)c1ccccc1`, the reporter increase is 2.35%.

For `COc1cccc(-c2cn(CC[C@@H]3CC[C@@H](NC(C)=O)[C@@H](CO)O3)nn2)c1`, the reporter increase was -4.15%.

`CCOc1ccc(-n2c(SCC(=O)Nc3ccc(OC)cc3)nc3sc4c(c3c2=O)CCN(C)C4)cc1`: the reporter increase is 1.84%.

For `CN(c1ccc(O)cc1)c1nc(-c2cccnc2)cs1`, the reporter increase was 33.5%.

On to `CNC[C@H]1Oc2ncc(-c3ccccc3C)cc2C(=O)N([C@@H](C)CO)C[C@@H]1C`, for which the reporter increase was -1.27%.

Consider `COc1ccc(NC(=O)Nc2ccc3c(c2)C(=O)N([C@H](C)CO)C[C@H](C)[C@@H](CN(C)C(=O)Nc2ccc(OC)cc2)OCCCC[C@H](C)O3)cc1`, for which the reporter increase is 3.33%.

As to `C[C@@H]1CN([C@H](C)CO)C(=O)c2cc(-c3ccc(F)cc3)cnc2O[C@@H]1CN(C)C(=O)C1CCC1`, the reporter increase was -5.57%.

Turning to `Nc1ncc(-c2cc3ccccc3oc2=O)s1`, the reporter increase was 47.3% (active).

With `COc1ccc(Nc2ncnc3ccc(Br)cc23)c(OC)c1`, the reporter increase was -66.9%.

With `C[C@@H]1CN([C@H](C)CO)C(=O)c2cc(C#CC3(O)CCCC3)cnc2O[C@H]1CN(C)Cc1ccncc1`, the reporter increase was -2.58%.

Regarding `CCOC(=O)C1(C)CCCN(C(=O)c2cccc(Cl)c2)C1` (stereo not given), the reporter increase is -1.3%.

For the compound `O=C(C[C@@H]1C[C@H]2c3cc(NC(=O)NC4CCCC4)ccc3O[C@H]2[C@H](CO)O1)NCc1cc(F)ccc1F`, the reporter increase is 5.15%.

For the compound `CCC(CC)c1nnc(NC(=O)C2CCN(C(=O)c3ccco3)CC2)s1`, the reporter increase is 3.96%.

Regarding `O=C(CN1C(=O)COc2ccccc21)Nc1ccc(F)cc1`, the reporter increase is 72.1% (active).

In the case of `O=C(/C=C/c1ccco1)Nc1ccc(Oc2ccccc2)cc1`, the reporter increase was 78% (active).

With `CC1CCN(C2=NC(=O)/C(=C/c3ccc(O)cc3)S2)CC1`, the reporter increase is 24.8%.

In the case of `Cc1ccc(OCC(=O)NCCCNC(=O)c2cccnc2)cc1C`, the reporter increase is -1.38%.

On to `C[C@@H]1CN([C@H](C)CO)C(=O)c2cc(C#CC3(O)CCCC3)cnc2O[C@H]1CN(C)C(=O)C1CCC1`, for which the reporter increase was 2.77%.

In the case of `CSc1ccccc1NC(=O)c1cnc2sc(C)cn2c1=O`, the reporter increase is 68.8% (active).

`O=C(Cc1ccncc1)NCC[C@@H]1CC[C@H](NC(=O)Nc2ccc(Cl)cc2)[C@@H](CO)O1`: the reporter increase was -1.9%.

For the compound `C[C@H](CO)N1C[C@H](C)[C@@H](CN(C)Cc2ccccc2C(F)(F)F)OCc2cn(nn2)CCCC1=O`, the reporter increase was -1.8%.

`Cc1cc(C(=O)Nc2cccc3c2O[C@@H](CN(C)S(=O)(=O)c2ccc(F)cc2)[C@@H](C)CN([C@H](C)CO)C3=O)n(C)n1`: the reporter increase is 5.98%.

For `CCn1nnc(NC(=O)c2c(OC)cccc2OC)n1`, the reporter increase was 1.33%.

`CO[C@H]1CN(C)C(=O)c2ccc(NC(=O)c3cnccn3)cc2OC[C@@H](C)N(C(C)=O)C[C@H]1C`: the reporter increase is -1.77%.

As for `CC(C)(C)NC(=O)c1cc(NC(=O)c2ccco2)cc(NC(=O)c2ccco2)c1`, the reporter increase was -7.07%.

With `CCc1ccc(NC(=O)C(=O)NNC(=O)c2cccs2)cc1`, the reporter increase was 12.8%.

Consider `Cc1ccccc1Nc1nc(-c2cccnc2)cs1`, for which the reporter increase was 71.3% (active).

Regarding `CC(C)NC(=O)Nc1ccc2c(c1)C(=O)N([C@@H](C)CO)C[C@@H](C)[C@@H](CN(C)S(=O)(=O)c1ccc(F)cc1)OCCCC[C@H](C)O2`, the reporter increase was -2.87%.

Turning to `COc1ccc(C2=NN(C(=O)CSc3nnnn3C)C(c3ccco3)C2)cc1` (stereo not given), the reporter increase was 18%.

Consider `COc1ccc(/C=N/Nc2nc3ccccc3o2)cc1OC`, for which the reporter increase is 45.9% (active).

In the case of `CC(C)(C)n1nc2c(c1NC(=O)c1cc3ccccc3o1)CSC2`, the reporter increase was -2.69%.

For the compound `C[C@@H](O)C#Cc1ccc2c(c1)O[C@@H](CN(C)C)[C@@H](C)CN([C@@H](C)CO)S2(=O)=O`, the reporter increase is -2.61%.
